Experimental data: paper PMC7862700, “An all-to-all approach to the identification of sequence-specific readers for epigenetic DNA modifications on cytosine”

Columns and labels:
Test in all cases: DAPPL (digital affinity profiling via proximity ligation, sequencing); 10 mM Tris-HCl pH 7.5, 50 mM NaCl, 1 mM DTT, 4% glycerol, room temperature, 30 min; GST-TFs on glutathione beads, 16-mer random dsDNA library, 0.1% formaldehyde crosslink after washing; high values mean tight binding
FLI1 = target: T1, FLI1 (Homo sapiens, UniProt Q01543 1-452); settings: protein: recombinant; tags: N-terminal GST; dsDNA, one strand shown
T1 sequence: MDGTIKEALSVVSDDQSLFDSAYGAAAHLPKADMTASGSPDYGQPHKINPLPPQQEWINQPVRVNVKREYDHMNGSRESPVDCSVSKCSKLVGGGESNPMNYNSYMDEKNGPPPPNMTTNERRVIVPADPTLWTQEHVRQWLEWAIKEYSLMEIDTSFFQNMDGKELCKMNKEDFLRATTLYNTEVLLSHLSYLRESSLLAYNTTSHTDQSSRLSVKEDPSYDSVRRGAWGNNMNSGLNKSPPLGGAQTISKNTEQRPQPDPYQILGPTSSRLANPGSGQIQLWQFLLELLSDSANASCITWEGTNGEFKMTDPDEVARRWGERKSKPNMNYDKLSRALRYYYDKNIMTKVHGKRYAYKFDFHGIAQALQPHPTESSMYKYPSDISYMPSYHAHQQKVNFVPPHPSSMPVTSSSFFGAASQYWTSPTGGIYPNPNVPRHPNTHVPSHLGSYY
Procedure, shortened: (§1)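 Each value of binding signal is a hexamer's read frequency for a factor divided by the same hexamer's frequency in the tag-only sample. Barcoded, bead-captured GST fusions of human transcription factors made in yeast were pooled with that sample and incubated with 200 nmole of a random double-stranded 16-mer DNA library in Tris/NaCl/DTT/glycerol buffer at room temperature for 30 min. Washing, 0.1% formaldehyde crosslinking, proximity ligation, PCR and Illumina NextSeq500 sequencing followed.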

ELK1 = target: T2, ELK1 (Homo sapiens, UniProt P19419 1-428); settings: protein: recombinant; tags: N-terminal GST; dsDNA, one strand shown
T2 sequence: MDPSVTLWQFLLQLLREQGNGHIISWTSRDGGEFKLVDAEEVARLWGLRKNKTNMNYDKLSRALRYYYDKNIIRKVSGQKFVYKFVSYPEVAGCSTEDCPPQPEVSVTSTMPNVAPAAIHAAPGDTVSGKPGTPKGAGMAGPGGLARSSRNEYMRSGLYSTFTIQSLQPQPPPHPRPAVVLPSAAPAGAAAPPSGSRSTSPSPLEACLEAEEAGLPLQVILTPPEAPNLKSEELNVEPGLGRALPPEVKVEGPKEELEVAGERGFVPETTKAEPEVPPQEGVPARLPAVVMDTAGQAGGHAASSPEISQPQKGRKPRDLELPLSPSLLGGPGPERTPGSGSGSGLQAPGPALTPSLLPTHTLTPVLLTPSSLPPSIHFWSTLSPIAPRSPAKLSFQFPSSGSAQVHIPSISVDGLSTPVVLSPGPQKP
Procedure, shortened: as §1

GABPA = target: T3, GABPA (Homo sapiens, UniProt Q06546 1-454); settings: protein: recombinant; tags: N-terminal GST; dsDNA, one strand shown
T3 sequence: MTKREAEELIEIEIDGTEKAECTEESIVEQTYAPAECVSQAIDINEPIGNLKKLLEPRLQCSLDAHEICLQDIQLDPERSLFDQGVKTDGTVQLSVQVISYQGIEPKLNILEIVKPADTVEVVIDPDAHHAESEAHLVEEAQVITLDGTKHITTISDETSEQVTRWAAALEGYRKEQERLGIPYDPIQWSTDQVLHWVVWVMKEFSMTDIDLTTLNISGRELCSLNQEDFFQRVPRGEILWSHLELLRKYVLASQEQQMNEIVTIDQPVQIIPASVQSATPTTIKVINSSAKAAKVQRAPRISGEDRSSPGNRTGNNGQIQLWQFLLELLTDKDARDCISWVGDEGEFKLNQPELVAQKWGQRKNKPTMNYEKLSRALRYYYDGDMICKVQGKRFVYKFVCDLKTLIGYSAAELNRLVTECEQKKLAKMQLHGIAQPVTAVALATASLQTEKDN
Procedure, shortened: as §1

ERG = target: T4, ERG (Homo sapiens, UniProt P11308 1-479); settings: protein: recombinant; tags: N-terminal GST; dsDNA, one strand shown
T4 sequence: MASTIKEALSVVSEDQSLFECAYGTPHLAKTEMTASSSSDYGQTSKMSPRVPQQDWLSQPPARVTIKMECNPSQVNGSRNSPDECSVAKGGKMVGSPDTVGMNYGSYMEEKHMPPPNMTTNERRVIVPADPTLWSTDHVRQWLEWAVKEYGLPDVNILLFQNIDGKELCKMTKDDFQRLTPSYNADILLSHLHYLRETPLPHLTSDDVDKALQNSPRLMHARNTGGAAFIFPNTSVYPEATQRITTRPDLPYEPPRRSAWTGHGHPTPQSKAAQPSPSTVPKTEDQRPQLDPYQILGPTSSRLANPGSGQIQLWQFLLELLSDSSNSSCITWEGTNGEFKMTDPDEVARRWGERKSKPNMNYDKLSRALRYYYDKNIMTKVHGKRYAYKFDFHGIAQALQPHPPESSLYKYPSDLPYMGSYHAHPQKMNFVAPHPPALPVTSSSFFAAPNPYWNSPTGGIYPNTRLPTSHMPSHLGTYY
Procedure, shortened: as §1

ELF1 = ELF1 (Homo sapiens, UniProt P32519 1-619); settings: protein: recombinant; tags: N-terminal GST; dsDNA, one strand shown
Procedure, shortened: as §1

EHF = target: T5, EHF (Homo sapiens, UniProt Q9NZC4 1-300); settings: protein: recombinant; tags: N-terminal GST; dsDNA, one strand shown
T5 sequence: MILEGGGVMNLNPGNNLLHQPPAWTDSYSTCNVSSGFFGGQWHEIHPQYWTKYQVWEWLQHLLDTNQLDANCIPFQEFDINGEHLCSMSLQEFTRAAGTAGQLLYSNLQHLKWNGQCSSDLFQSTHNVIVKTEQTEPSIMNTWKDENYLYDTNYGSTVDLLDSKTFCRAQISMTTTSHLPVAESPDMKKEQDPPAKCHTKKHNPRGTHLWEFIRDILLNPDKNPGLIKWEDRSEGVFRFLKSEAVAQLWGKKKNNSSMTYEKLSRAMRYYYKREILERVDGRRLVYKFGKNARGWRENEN
Procedure, shortened: as §1

SPI1 = SPI1 (Homo sapiens, UniProt P17947 1-270); settings: protein: recombinant; tags: N-terminal GST; dsDNA, one strand shown
Procedure, shortened: as §1

SPIB = SPIB (Homo sapiens, UniProt Q01892 1-262); settings: protein: recombinant; tags: N-terminal GST; dsDNA, one strand shown
Procedure, shortened: as §1

ELK3 = target: T6, ELK3 (Homo sapiens, UniProt P41970 1-407); settings: protein: recombinant; tags: N-terminal GST; dsDNA, one strand shown
T6 sequence: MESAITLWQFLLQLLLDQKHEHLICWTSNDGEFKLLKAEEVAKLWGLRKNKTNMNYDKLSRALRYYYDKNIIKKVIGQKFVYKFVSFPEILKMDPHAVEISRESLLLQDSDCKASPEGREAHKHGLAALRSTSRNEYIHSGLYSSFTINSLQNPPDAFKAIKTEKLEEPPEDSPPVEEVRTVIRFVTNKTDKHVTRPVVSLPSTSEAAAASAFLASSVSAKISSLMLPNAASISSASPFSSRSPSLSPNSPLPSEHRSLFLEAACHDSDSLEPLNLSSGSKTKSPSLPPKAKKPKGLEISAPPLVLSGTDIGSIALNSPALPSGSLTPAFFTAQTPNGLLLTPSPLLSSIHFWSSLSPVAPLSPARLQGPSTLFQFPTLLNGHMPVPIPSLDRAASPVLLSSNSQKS
Procedure, shortened: as §1

FEV = target: T7, FEV (Homo sapiens, UniProt Q99581 1-238); settings: protein: recombinant; tags: N-terminal GST; dsDNA, one strand shown
T7 sequence: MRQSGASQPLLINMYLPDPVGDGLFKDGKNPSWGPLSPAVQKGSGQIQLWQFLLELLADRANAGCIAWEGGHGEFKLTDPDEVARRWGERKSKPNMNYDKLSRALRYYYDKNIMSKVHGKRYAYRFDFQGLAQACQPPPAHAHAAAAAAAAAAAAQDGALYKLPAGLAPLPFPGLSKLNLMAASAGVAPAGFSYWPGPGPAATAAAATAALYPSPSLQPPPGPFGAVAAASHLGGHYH
Procedure, shortened: as §1

ETV5 = ETV5 (Homo sapiens, UniProt P41161 1-510); settings: protein: recombinant; tags: N-terminal GST; dsDNA, one strand shown
Procedure, shortened: as §1

HSF1 = HSF1 (Homo sapiens, UniProt Q00613 1-529); settings: protein: recombinant; tags: N-terminal GST; chain copies: 3; dsDNA, one strand shown
Procedure, shortened: as §1

SPIC = target: T8, SPIC (Homo sapiens, UniProt Q8N5J4 1-248); settings: protein: recombinant; tags: N-terminal GST; dsDNA, one strand shown
T8 sequence: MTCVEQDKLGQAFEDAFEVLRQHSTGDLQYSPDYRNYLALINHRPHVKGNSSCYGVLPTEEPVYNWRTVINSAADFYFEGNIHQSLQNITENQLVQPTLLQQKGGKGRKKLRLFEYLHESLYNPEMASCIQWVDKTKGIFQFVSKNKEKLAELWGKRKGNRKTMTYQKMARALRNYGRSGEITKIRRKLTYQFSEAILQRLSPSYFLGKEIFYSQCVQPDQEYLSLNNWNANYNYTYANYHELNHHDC
Procedure, shortened: as §1

ELF4 = ELF4 (Homo sapiens, UniProt Q99607 1-663); settings: protein: recombinant; tags: N-terminal GST; dsDNA, one strand shown
Procedure, shortened: as §1

ELK4 = target: T9, ELK4 (Homo sapiens, UniProt P28324-2 1-405); settings: protein: recombinant; tags: N-terminal GST; dsDNA, one strand shown
T9 sequence: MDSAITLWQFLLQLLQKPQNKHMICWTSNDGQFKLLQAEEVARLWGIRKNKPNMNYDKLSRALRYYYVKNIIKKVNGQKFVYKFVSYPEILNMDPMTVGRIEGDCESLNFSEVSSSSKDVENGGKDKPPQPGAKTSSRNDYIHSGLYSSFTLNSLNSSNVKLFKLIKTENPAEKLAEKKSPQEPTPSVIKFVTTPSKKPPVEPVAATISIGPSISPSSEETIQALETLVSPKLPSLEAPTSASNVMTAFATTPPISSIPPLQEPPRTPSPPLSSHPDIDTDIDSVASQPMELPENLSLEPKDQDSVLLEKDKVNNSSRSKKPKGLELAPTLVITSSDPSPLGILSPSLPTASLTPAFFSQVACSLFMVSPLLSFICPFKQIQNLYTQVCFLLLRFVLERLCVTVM
Procedure, shortened: as §1

ETV2 = target: T10, ETV2 (Homo sapiens, UniProt O00321 1-342); settings: protein: recombinant; tags: N-terminal GST; dsDNA, one strand shown
T10 sequence: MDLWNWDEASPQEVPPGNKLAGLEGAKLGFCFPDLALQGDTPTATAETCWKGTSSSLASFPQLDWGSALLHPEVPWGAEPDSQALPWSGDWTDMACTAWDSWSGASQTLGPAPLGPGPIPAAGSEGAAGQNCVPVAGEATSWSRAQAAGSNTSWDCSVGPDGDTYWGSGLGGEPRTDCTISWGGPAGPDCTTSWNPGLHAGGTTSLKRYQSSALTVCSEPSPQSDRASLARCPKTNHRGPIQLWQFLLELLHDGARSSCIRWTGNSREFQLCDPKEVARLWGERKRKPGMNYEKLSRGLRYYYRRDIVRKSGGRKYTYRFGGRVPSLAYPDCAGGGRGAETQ
Procedure, shortened: as §1

ELF3 = target: T11, ELF3 (Homo sapiens, UniProt P78545 1-371); settings: protein: recombinant; tags: N-terminal GST; dsDNA, one strand shown
T11 sequence: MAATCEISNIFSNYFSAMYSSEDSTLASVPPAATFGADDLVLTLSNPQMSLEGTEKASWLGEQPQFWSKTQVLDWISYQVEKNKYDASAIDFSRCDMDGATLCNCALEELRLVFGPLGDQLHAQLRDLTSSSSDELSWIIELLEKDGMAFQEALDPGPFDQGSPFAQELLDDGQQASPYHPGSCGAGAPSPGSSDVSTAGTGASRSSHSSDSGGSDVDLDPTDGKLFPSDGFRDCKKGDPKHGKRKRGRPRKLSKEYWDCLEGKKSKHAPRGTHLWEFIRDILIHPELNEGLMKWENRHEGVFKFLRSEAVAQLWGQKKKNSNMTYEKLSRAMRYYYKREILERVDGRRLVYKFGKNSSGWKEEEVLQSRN
Procedure, shortened: as §1

CRX = CRX (Homo sapiens, UniProt O43186 1-299); settings: protein: recombinant; tags: N-terminal GST; dsDNA, one strand shown
Procedure, shortened: as §1

ETV1 = ETV1 (Homo sapiens, UniProt P50549 1-477); settings: protein: recombinant; tags: N-terminal GST; dsDNA, one strand shown
Procedure, shortened: as §1

Sequence of ELF4 (Q99607 whole entry): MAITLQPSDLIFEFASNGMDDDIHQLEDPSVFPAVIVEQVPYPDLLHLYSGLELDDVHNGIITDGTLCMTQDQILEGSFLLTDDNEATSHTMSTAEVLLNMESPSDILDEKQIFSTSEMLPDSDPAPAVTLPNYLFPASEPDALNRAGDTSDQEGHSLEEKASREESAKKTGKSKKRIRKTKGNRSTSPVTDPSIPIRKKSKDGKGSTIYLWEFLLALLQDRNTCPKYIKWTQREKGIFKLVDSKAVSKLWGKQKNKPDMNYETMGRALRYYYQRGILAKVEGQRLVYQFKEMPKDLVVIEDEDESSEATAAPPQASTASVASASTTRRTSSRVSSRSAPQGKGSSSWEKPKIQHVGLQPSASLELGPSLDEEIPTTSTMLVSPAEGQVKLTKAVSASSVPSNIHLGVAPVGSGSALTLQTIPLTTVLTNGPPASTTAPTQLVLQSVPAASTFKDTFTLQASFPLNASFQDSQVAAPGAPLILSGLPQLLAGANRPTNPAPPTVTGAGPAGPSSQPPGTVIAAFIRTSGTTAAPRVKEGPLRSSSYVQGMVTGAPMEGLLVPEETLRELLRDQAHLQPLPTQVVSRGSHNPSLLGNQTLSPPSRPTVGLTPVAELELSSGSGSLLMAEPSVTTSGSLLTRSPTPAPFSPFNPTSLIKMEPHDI
Sequence of ETV5 (P41161 whole entry): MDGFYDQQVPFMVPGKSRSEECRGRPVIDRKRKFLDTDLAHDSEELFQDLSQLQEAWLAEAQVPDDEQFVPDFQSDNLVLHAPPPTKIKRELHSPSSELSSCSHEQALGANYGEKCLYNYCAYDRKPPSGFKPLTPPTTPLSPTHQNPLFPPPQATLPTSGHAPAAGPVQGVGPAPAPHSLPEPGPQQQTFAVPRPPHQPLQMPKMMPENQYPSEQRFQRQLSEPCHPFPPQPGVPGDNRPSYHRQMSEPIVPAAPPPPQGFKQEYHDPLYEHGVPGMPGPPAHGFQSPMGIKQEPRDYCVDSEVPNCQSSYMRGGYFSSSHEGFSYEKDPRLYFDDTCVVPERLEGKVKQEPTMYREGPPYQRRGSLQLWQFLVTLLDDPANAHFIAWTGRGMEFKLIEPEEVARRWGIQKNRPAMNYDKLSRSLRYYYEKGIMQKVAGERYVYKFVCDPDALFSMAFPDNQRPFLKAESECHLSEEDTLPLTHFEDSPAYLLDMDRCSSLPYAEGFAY
Sequence of CRX (O43186 whole entry): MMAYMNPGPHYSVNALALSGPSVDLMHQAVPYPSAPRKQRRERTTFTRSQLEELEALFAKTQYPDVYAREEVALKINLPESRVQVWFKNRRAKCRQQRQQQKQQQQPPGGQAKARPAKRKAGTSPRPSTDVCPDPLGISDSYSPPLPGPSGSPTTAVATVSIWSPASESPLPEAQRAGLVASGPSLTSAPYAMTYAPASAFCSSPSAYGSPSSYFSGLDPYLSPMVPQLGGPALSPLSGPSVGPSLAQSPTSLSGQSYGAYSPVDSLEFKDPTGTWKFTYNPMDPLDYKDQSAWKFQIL
Sequence of ETV1 (P50549 whole entry): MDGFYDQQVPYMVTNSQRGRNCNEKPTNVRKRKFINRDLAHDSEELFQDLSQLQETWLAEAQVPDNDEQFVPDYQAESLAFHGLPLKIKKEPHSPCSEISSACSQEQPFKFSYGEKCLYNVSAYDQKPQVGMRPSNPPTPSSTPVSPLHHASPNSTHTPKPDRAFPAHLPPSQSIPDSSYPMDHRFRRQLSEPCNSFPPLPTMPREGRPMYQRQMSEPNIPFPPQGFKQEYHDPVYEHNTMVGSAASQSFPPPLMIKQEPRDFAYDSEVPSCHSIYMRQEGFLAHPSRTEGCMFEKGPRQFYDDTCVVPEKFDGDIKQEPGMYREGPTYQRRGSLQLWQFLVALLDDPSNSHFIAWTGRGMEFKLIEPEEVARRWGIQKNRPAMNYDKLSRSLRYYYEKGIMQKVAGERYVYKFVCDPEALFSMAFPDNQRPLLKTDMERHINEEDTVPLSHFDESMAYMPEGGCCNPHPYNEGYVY
Sequence of SPIB (Q01892 whole entry): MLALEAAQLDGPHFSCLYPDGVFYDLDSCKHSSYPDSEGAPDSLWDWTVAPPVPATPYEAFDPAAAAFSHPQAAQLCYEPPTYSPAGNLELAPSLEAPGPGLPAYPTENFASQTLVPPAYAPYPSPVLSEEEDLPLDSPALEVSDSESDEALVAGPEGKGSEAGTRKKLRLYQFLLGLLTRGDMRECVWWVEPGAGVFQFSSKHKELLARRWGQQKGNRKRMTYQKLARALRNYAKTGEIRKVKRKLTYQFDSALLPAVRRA
Sequence of ELF1 (P32519 whole entry): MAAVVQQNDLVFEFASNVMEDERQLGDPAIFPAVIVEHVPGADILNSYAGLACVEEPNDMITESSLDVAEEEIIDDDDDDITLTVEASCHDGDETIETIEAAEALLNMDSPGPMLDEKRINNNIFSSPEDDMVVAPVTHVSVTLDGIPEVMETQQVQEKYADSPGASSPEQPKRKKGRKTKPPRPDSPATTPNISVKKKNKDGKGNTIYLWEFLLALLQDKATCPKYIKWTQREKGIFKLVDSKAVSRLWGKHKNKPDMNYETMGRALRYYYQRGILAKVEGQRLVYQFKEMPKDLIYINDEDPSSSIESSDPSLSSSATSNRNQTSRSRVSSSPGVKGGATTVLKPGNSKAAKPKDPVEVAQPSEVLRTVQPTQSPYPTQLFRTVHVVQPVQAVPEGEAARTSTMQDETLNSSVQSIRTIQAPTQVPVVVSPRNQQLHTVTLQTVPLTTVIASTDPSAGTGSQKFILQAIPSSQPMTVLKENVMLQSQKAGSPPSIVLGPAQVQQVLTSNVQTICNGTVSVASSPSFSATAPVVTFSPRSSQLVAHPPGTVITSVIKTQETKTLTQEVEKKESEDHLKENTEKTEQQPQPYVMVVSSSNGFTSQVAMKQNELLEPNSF
Sequence of HSF1 (Q00613 whole entry): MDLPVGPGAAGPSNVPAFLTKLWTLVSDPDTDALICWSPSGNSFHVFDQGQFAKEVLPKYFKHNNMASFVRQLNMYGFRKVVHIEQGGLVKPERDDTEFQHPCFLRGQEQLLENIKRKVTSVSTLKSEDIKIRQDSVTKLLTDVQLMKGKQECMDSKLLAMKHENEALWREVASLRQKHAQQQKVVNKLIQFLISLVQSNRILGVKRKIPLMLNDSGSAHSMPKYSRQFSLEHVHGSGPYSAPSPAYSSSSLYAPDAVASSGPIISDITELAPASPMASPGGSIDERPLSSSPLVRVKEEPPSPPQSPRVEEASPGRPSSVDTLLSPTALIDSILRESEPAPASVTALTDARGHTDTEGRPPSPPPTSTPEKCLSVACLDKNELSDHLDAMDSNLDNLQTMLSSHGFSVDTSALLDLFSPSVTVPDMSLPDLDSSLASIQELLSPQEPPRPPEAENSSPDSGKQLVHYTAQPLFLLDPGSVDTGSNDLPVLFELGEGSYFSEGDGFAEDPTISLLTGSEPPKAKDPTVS

Sequence: CTGGAT
- binding signal (FLI1): 1.31 fold enrichment (6-mer frequency, TF over GST control)
- binding signal (ELK1): 1.19 fold enrichment (6-mer frequency, TF over GST control)
- binding signal (GABPA): 1.38 fold enrichment (6-mer frequency, TF over GST control)
- binding signal (ERG): 1.38 fold enrichment (6-mer frequency, TF over GST control)
- binding signal (ELF1): 1.36 fold enrichment (6-mer frequency, TF over GST control)
- binding signal (EHF): 1.32 fold enrichment (6-mer frequency, TF over GST control)
- binding signal (SPI1): 1.25 fold enrichment (6-mer frequency, TF over GST control)
- binding signal (SPIB): 1.36 fold enrichment (6-mer frequency, TF over GST control)
- binding signal (ELK3): 1.31 fold enrichment (6-mer frequency, TF over GST control)
- binding signal (FEV): 1.38 fold enrichment (6-mer frequency, TF over GST control)
- binding signal (ETV5): 1.4 fold enrichment (6-mer frequency, TF over GST control)
- binding signal (HSF1): 2.19 fold enrichment (6-mer frequency, TF over GST control)
- binding signal (SPIC): 1.34 fold enrichment (6-mer frequency, TF over GST control)
- binding signal (ELF4): 1.35 fold enrichment (6-mer frequency, TF over GST control)
- binding signal (ELK4): 1.35 fold enrichment (6-mer frequency, TF over GST control)
- binding signal (ETV2): 1.41 fold enrichment (6-mer frequency, TF over GST control)
- binding signal (ELF3): 1.41 fold enrichment (6-mer frequency, TF over GST control)
- binding signal (CRX): 2.05 fold enrichment (6-mer frequency, TF over GST control)
- binding signal (ETV1): 1.47 fold enrichment (6-mer frequency, TF over GST control)
